Source: PubChem BioAssay (NCATS)
Inconclusive results are not listed. Calls of active or inactive are those of the source. Unless noted, calls come from the whole dose curve; as a rule, active = well fitted curve in the direction sought with a large enough effect; inconclusive = small, poorly fitted or top-dose-only effect, or another doubt; inactive = no such curve, though single readings can be large; an effect the other way counts as inactive or inconclusive.

Assays:
[1] = target: Lysosomal acid glucosylceramidase (Homo sapiens) (UniProt P04062); test: Glucocerebrosidase-p2 (AID 348; in the data active = potency below about 10 µM; note: potency is the fitted concentration of half-maximal effect); details: purified GBA, blue fluorogenic substrate, 40 min
Lysosomal acid glucosylceramidase (Homo sapiens), sequence (P04062 whole entry, looked up): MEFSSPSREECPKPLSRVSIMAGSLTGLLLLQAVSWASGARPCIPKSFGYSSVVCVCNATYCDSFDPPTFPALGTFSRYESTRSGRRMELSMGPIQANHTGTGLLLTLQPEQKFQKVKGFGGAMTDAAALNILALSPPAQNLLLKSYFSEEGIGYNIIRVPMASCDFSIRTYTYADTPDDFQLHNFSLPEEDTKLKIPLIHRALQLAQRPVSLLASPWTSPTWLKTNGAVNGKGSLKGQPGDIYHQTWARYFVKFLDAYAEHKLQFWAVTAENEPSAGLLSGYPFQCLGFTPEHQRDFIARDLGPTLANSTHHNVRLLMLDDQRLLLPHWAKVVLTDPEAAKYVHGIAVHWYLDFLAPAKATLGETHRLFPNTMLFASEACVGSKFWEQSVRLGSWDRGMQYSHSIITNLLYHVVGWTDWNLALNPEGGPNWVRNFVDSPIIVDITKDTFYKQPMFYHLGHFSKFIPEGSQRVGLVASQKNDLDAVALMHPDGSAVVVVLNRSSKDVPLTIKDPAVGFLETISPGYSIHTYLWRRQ
In short: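 Normal human glucocerebrosidase (0.2 nM) with blue fluorogenic substrate (80 uM final) in citrate/phosphate pH 5.9 with 10mM sodium taurocholate, 0.01% tween-20; 40 min RT, NaOH/glycine stop; fluorescence Ex 365/Em 440; AC50 from a titration from 0.6 nM upwards.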

[2] = AP1 Signaling Pathway (AID 357; active = well fitted curve in either direction with a large enough effect, not every such curve was filed as active;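 note: ME-180 reporter cells stimulated with EGF at its EC50 level; % is set by controls: 0 for no effect and ±100 for the full control effect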); details: ME-180 AP-1-bla reporter, EGF-induced, beta-lactamase ratio, 5 h; at 7.69 µM (top of the series) unless noted
In short: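 Modulation of EGF-driven AP-1 transcription was assessed with a beta-lactamase reporter in ME-180 cells. Compound and EC50 EGF were co-incubated 5 hours at 37 °C before 2.5-hour CCF4 loading at room temperature and dual-emission reading.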

[3] = NFAT Signaling Pathway (AID 444; active = well fitted curve in either direction with a large enough effect, not every such curve was filed as active;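 note: carbachol stimulus at about its EC50 of 1 µM final; % is set by controls: 0 for no effect and ±100 for the full control effect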); details: Jurkat NFAT-bla M1, carbachol, beta-lactamase ratio, 5 h; at 7.69 µM (top of the series) unless noted
In short: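 Read-out: CCF4 FRET ratio (460 nm/530 nm) after 1 h RT dye loading, used for %activity and AC50 from titration series. Cells: Jurkat NFAT-β-lactamase/M1 line, treated with compound plus 1 uM carbachol for 5 h, 37 °C.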

[4] = Stat Signaling Pathway (AID 446; active = well fitted curve in either direction with a large enough effect, not every such curve was filed as active;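 note: ME-180 cervical cancer cells given 40 pM IL-6 alongside compound; SIE-controlled beta-lactamase reporter measured as 460/530 nm FRET emission ratio; % is set by controls: 0 for no effect and ±100 for the full control effect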); details: ME-180 (cervical carcinoma) SIE beta-lactamase reporter, IL-6 stimulated, 5 h; at 7.69 µM (top of the series) unless noted
In short: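 Normalization used AC90 stimulation (300 pM IL-6) and AC90 inhibition (125 nM pan-JAK inhibitor at 40 pM IL-6). The underlying signal is SIE-driven beta-lactamase in ME-180 cells after 5 h IL-6 exposure with compound.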

[5] = target: Glucocorticoid receptor (Homo sapiens) (UniProt P04150); test: GR-GFP Redistribution (AID 450;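 active = compounds whose dose series gives a full or clear partial fitted curve of increased nuclear translocation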; note: potency is the fitted concentration of half-maximal effect); details: U2OS GR-GFP nuclear translocation, laser cytometry, 2 h
Glucocorticoid receptor (Homo sapiens), sequence (P04150 whole entry, looked up, the tested form may be a part): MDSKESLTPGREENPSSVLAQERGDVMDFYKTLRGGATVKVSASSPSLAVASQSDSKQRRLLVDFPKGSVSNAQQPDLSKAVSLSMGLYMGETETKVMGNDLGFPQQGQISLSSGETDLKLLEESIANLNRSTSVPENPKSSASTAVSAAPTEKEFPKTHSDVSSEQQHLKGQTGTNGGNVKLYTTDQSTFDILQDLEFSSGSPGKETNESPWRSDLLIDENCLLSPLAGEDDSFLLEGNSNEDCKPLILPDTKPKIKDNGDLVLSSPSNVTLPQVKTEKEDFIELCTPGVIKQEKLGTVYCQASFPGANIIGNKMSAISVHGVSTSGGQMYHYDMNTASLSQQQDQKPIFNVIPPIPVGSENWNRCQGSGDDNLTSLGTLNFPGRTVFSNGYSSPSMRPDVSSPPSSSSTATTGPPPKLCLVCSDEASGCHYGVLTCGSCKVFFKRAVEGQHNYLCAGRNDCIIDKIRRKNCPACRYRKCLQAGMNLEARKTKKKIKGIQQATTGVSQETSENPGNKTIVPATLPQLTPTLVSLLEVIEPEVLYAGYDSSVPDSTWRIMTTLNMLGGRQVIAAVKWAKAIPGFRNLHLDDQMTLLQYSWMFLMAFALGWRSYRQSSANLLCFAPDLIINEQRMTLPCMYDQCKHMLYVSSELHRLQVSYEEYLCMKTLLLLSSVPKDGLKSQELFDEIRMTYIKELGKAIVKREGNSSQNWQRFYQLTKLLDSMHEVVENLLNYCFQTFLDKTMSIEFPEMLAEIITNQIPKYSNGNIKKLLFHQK

[6] = target: Glucocorticoid receptor (Homo sapiens) (UniProt P04150); test: GR-EFC Redistribution (AID 451; calls by dose curve; note: potency is the fitted concentration of half-maximal effect); details: CHO-K1 GR-EFC translocation, beta-gal luminescence, 2 h
In short: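 Translocation of GR-ED fusion to nuclear EA restores b-gal, read by luminescence after 1 h room-temperature detection. Engineered CHO-K1 biosensor cells, 1,000/well, exposed 2 h at 37 C to titrations up to 46 uM final.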

[7] = target: Mitogen-activated protein kinase 10 (Mus musculus) (UniProt Q61831); test: JNK3 AlphaScreen Assay (AID 530; active = well fitted curve in either direction with a large enough effect, not every such curve was filed as active;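 note: kinase came from lysate of stimulated human HepG2 cells; signal reports phosphorylation of biotinylated GST-cJun 1-79 at Ser73 with 10 µM ATP; % is set by controls: 0 for no effect and ±100 for the full control effect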); details: JNK3 lysate, c-Jun phosphorylation; series mostly up to 57.1 µM
In short: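 qHTS titrations with 15 min compound pre-incubation before adding ATP (10 uM final). Read-out: AlphaScreen of Ser73-phosphorylated biotin-GST-cJun using HepG2 lysate JNK3 activated by IL-1β and TNFα.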

[8] = target: 3',5'-cyclic-AMP phosphodiesterase 4B (Homo sapiens) (UniProt Q07343); test: qHTS Assay for Inhibitors of PDE-IV (AID 607; active = well fitted activation curve with a large enough effect in the main read-out, with a control signal flat, not every such curve was filed as active; note: % of control where 0% means no effect); details: HEK293 ACTOne CNG channel cells, membrane potential fluorescence; series mostly up to 22.9 µM
3',5'-cyclic-AMP phosphodiesterase 4B (Homo sapiens), sequence (Q07343 whole entry, looked up): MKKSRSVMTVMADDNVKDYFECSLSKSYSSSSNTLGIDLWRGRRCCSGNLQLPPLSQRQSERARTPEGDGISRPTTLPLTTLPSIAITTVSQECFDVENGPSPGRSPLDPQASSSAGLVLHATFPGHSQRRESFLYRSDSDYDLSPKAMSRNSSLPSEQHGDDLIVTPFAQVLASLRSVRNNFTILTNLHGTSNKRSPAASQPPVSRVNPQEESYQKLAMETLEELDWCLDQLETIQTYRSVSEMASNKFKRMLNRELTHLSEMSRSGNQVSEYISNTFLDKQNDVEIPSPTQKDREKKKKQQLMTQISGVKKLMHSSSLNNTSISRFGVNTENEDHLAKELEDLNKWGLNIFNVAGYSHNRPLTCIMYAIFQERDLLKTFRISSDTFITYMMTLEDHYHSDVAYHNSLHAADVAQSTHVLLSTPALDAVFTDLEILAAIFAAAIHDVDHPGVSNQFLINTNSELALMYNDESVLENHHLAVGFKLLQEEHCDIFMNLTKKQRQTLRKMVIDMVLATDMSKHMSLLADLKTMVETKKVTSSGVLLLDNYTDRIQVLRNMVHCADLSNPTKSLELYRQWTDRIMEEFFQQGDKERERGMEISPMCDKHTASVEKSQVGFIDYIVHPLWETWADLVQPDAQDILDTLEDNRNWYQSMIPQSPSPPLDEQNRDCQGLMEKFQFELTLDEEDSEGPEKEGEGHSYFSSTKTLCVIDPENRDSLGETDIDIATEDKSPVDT
In short: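 HEK293 ACTOne cells with CNG channel (1000/well), endogenous PDE4; membrane potential dye, compounds up to 22.9 uM final. Fluorescence Ex 535/Em 590; RO 20-1724 (100 uM final) as reference.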

[9] = qHTS Assay for Lipid Storage Modulators (AID 1519; calls by dose curve); details: Drosophila S3 cells, BODIPY lipid droplet/cell ratio, laser cytometry, cells loaded with oleic acid; for activity change, negative = inhibition: at 57.5 µM (top of the series)
In short: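 Cells seeded at 5,000 per well were treated with compounds over a concentration series and loaded with oleic acid (400 uM, as added). Lipid droplet fluorescence (488 nm excitation, 500-530 nm channel) was read by laser-scanning cytometry and normalized to 20 uM Triacsin C.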

[10] = target: Dual specificity protein kinase CLK4 (Homo sapiens) (UniProt Q9HAZ1); test: qHTS Assay for Inhibitors of CDC-like Kinase 4 (Kinase-Glo Assay) (AID 1770); details: recombinant Clk4, Kinase-Glo ATP depletion luminescence; series mostly up to 66.7 µM; note: % is set by controls: 0 for no effect and ±100 for the full control effect; nearly all actives have a fitted effect of over 65% in size
Dual specificity protein kinase CLK4 (Homo sapiens), sequence (Q9HAZ1 whole entry, looked up): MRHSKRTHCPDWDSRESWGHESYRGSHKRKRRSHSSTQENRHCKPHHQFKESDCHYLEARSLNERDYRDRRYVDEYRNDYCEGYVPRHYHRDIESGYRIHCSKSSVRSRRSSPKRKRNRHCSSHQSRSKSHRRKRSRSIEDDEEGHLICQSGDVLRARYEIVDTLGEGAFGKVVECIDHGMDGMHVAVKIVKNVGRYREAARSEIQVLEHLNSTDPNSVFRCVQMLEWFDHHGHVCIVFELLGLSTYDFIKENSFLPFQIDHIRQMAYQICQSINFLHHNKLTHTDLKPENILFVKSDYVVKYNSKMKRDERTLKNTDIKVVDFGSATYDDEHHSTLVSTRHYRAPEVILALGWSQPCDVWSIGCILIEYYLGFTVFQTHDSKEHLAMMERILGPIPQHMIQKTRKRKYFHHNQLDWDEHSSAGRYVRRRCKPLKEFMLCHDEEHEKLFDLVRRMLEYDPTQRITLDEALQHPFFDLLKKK
In short: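 25 nM Clk4 with 100 uM RS repeat peptide and 1 uM ATP (final) in Tris pH7.5, 10 mM MgCl2, 4.5 h at room temperature. Remaining ATP measured by Kinase-Glo luciferase luminescence.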

[11] = target: Dual specificity protein kinase CLK4 (Homo sapiens) (UniProt Q9HAZ1); test: qHTS Assay for Inhibitors of CDC-like Kinase 4 (ADP-Glo Assay) (AID 1771); details: recombinant CLK4, ADP-Glo luminescence; series mostly up to 80 µM; note: % is set by controls: 0 for no effect and ±100 for the full control effect; nearly all actives have a fitted effect of over 70% in size
In short: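 ADP production was read by ADP-Glo luminescence after residual ATP depletion, following 1 h room-temperature reaction of 25 nM Clk4, 1 uM ATP and 100 uM RS peptide with MgCl2, EGTA, DTT and Triton X-100.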

[12] = target: Dual specificity protein kinase CLK4 (Homo sapiens) (UniProt Q9HAZ1); test: qHTS Assay for Inhibitors of CDC-like Kinase 4 (ADP-FP Assay) (AID 1795); details: Transcreener ADP fluorescence polarization; series mostly up to 50 µM;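 note: recombinant human CLK4 phosphorylating RS repeat peptide at 1 µM ATP; % is set by controls: 0 for no effect and ±100 for the full control effect; nearly all actives have a fitted effect of over 60% in size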
In short: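 Recombinant Clk4 (6.25 nM) phosphorylated 100 uM RS repeat peptide with 1 uM ATP in 25 mM Tris pH 7.5, 10 mM MgCl2, 0.5 mM EGTA, 2.5 mM DTT, 0.01% Triton X-100 for 1 h. ADP was detected by Transcreener ADP2 competitive fluorescence polarization after 30 min at room temperature.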

[13] = target: Ubiquitin carboxyl-terminal hydrolase 1 (Homo sapiens) (UniProt O94782); test: Inhibitors of USP1/UAF1: Pilot qHTS (AID 504865); details: purified USP1/UAF1, Ub-rhodamine cleavage fluorescence; series mostly up to 54.9 µM;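 note: rhodamine fluorescence freed from ubiquitin-rhodamine substrate followed over time; top concentration of the series differs between compounds; % is set by controls: 0 for no effect and ±100 for the full control effect; nearly all actives have a fitted effect of over 35% in size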
Ubiquitin carboxyl-terminal hydrolase 1 (Homo sapiens), sequence (O94782 whole entry, looked up): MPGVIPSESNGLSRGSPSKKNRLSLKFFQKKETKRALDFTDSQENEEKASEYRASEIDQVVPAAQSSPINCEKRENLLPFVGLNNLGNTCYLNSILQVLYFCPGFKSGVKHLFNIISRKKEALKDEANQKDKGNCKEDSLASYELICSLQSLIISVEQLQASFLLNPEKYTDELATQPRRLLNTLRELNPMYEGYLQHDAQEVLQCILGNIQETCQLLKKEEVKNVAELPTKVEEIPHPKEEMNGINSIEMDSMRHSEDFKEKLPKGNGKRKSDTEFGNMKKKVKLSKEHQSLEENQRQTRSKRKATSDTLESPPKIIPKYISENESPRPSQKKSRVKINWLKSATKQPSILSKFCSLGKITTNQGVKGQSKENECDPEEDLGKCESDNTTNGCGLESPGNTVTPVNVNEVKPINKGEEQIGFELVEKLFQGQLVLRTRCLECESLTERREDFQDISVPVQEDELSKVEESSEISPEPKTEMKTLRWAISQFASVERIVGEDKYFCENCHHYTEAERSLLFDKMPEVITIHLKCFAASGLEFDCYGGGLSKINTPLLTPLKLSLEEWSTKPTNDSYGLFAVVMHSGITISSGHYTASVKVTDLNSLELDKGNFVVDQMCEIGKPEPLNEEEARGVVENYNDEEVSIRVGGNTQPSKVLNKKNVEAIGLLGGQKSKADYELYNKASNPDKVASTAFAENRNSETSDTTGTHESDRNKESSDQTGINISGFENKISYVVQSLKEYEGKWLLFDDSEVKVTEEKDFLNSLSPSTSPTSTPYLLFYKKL
In short: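 USP1/UAF1 complex at 1 nM preincubated 15 min at room temperature with compound, then Ub-Rho substrate added at 150 nM final. Fluorescence (480/540 nm) read kinetically in 50 mM HEPES pH 7.8, 0.5 mM EDTA, 1 mM TCEP, 0.1 mg/ml BSA, 0.01% Tween-20.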

[14] = Primary qHTS for small molecule stabilizers of the endoplasmic reticulum resident proteome: Secreted ER Calcium Modulated Protein (SERCaMP) assay (AID 1508630); details: SH-SY5Y GLuc-SERCaMP (Gaussia luciferase released on ER calcium loss) secretion, thapsigargin, luminescence; series mostly up to 38.4 µM; note: % is set by controls: 0 for no effect and ±100 for the full control effect
In short: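 The SH-SY5Y reporter protocol was run at 3 concentrations up to 38.3 uM (primary) or 11 concentrations (follow-up): 16 h compound, 100 nM thapsigargin for 4 h, then extracellular luciferase luminescence.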

[15] = target: Cytochrome P450 1A2 (Homo sapiens) (UniProt P05177); test: p450-cyp1a2 (AID 410; calls by dose curve; note: potency is the fitted concentration of half-maximal effect); details: recombinant CYP1A2, luciferin-ME demethylation, luminescence; series mostly up to 57 µM
Cytochrome P450 1A2 (Homo sapiens), sequence (P05177 whole entry, looked up): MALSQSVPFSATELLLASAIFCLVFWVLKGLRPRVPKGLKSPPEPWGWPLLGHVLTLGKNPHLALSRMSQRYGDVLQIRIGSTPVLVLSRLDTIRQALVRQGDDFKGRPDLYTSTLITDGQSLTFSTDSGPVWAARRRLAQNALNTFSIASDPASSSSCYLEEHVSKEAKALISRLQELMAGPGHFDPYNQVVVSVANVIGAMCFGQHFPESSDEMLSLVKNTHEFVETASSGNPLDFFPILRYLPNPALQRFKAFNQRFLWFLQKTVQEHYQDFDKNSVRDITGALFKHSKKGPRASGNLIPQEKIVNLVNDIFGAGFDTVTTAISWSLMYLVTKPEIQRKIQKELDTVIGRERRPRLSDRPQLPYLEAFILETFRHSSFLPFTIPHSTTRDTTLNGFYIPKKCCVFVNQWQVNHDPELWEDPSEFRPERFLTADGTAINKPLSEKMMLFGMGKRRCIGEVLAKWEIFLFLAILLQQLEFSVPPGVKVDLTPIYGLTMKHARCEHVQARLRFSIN
In short: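 Luminescent demethylation readout: Luciferin-ME (100uM, equal to Km) turned over by 20nM CYP1A2 for 60 min at room temperature after NADPH regeneration addition, following 10 min compound preincubation. Normalization used 57 uM furafylline as full inhibition.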

[16] = target: Cytochrome P450 3A4 (Homo sapiens) (UniProt P08684); test: qHTS Assay for Activators of Cytochrome P450 3A4 (AID 885); details: recombinant CYP3A4, Luciferin-PPXE luminescence, 60 min; series mostly up to 57.1 µM; note: nearly all actives have a fitted effect of over 65% in size
Cytochrome P450 3A4 (Homo sapiens), sequence (P08684 whole entry, looked up): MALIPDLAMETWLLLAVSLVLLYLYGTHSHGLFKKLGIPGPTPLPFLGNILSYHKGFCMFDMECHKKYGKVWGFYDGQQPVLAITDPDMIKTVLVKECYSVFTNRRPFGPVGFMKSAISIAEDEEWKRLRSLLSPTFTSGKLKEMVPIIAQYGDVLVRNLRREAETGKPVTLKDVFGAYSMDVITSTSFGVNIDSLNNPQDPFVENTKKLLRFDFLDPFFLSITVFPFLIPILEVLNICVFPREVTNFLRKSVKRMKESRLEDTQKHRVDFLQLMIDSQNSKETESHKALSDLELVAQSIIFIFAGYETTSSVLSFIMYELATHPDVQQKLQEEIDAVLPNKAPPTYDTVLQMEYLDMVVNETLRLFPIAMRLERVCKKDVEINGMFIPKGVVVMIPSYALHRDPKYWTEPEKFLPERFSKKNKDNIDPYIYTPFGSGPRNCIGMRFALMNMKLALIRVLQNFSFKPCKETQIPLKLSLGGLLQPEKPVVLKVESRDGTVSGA
In short: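 Human CYP3A4 dealkylates Luciferin-PPXE to luciferin, which luciferase detection converts to light. Substrate was at its KM (25uM), buffer 200mM KPO4, reaction 60 min at RT.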

[17] = target: Cytochrome P450 2C19 (Homo sapiens) (UniProt P33261); test: qHTS Assay for Inhibitors and Substrates of Cytochrome P450 2C19 (AID 899); details: recombinant CYP2C19, luciferin-H EGE luminescence; series mostly up to 57.1 µM; note: potency is the fitted concentration of half-maximal effect; nearly all actives have a fitted effect of over 60% in size
Cytochrome P450 2C19 (Homo sapiens), sequence (P33261 whole entry, looked up): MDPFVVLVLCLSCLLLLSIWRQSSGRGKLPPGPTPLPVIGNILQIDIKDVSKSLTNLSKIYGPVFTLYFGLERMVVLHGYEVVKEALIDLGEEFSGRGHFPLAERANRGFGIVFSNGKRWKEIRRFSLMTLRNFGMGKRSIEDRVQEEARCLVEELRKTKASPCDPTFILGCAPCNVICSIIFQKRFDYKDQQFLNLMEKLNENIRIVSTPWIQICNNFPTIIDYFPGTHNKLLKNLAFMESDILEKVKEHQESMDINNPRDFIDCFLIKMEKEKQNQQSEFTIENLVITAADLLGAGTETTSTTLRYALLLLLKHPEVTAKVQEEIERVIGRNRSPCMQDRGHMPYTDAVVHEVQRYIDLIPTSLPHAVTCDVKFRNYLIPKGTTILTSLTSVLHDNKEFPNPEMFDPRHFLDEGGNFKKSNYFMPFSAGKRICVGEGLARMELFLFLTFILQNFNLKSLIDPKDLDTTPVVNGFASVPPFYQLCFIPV
In short: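 5nM enzyme + 10uM Luciferin-H EGE (=KM), 50mM KPO4; cpd pin-transferred, 10 min 37C; NADPH regen, 60 min 37C; stopped w/ luciferin detection reagent, 20 min; luminescence. Normalized to 57uM ketoconazole (AC100).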

[18] = target: Cytochrome P450 3A4 (Homo sapiens) (UniProt P08684); test: qHTS Assay for Inhibitors and Substrates of Cytochrome P450 3A4 (AID 884); details: recombinant CYP3A4, Luciferin-PPXE luminescence; series mostly up to 57.1 µM; note: potency is the fitted concentration of half-maximal effect; nearly all actives have a fitted effect of over 50% in size
In short: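 Luminescent readout of luciferin produced by CYP3A4 (20 nM) dealkylation of Luciferin-PPXE, 25 uM (its KM). NADPH-driven reaction ran 60 min at RT after 10 min compound preincubation; data scaled to 57 uM ketoconazole as 100% inhibition.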

[19] = measured here: cell count channel max response
[20] = measured here: lipid channel max response

COc1ccccc1-c1nccc(NC2CCNCC2)n1
8.77%: max response [9, 20]
7.38%: max response [9, 19]
inactive: Potency [1] > 11.4 µM | activity change, negative = inhibition [2] 3.56% | activity change, negative = inhibition [3] 5.88% | activity, negative = inhibition [4] 27.9% | Potency [5] > 46 µM | Potency [6] > 46 µM | outcome [7] | Potency [8] | activity change, negative = inhibition [9] 2.87% | Potency [10] | Potency [11] | Potency [12] | Potency [13] | Potency [14]

COc1ccc(-c2nc3cnc(N4CCOCC4)nc3n(-c3ccccc3)c2=O)cc1
inactive: Potency [1] > 11.4 µM | activity change, negative = inhibition [2] 25.7% | activity change, negative = inhibition [3] 23.9% | activity, negative = inhibition [4] 13.1% | Potency [5] > 9.22 µM | Potency [6] > 46 µM | outcome [7] | Potency [8] | activity change, negative = inhibition [9] 1.08% | Potency [10] | Potency [11] | Potency [12] | Potency [13] | Potency [14]
21.4%: max response [9, 20]
22%: max response [9, 19]

COc1ncc2nc(-c3ccc(F)cc3)c(=O)n(C3CC3)c2n1
inactive: Potency [1] > 11.4 µM | activity change, negative = inhibition [2] -9.24% | activity change, negative = inhibition [3] -21.4% | activity, negative = inhibition [4] -4.24% | Potency [5] > 9.22 µM | Potency [6] > 46 µM | outcome [7] | Potency [8] | activity change, negative = inhibition [9] 4.43% | Potency [10] | Potency [11] | Potency [12] | Potency [13] | Potency [14]
19.3%: max response [9, 20]
16.8%: max response [9, 19]

COCCn1c(=O)c(-c2cn(C)c3ccccc23)nc2cnc(N3CCOCC3)nc21
6.29%: max response [9, 19]
inactive: Potency [1] > 11.4 µM | activity change, negative = inhibition [2] -12.3% | activity change, negative = inhibition [3] 5.44% | activity, negative = inhibition [4] -11.9% | Potency [5] > 9.22 µM | Potency [6] > 46 µM | outcome [7] | Potency [8] | activity change, negative = inhibition [9] 4.05% | Potency [10] | Potency [11] | Potency [12] | Potency [13] | Potency [14]
8.52%: max response [9, 20]

CN(Cc1ccco1)c1ncncc1-c1ccccc1Cl
inactive: Potency [1] > 11.4 µM | activity change, negative = inhibition [2] 23.7% | activity, negative = inhibition [4] 3.72% | Potency [6] > 46 µM | outcome [7] | Potency [8] | Potency [16] | activity change, negative = inhibition [9] 7.31% | Potency [10] | Potency [11] | Potency [12] | Potency [13] | Potency [14]
active: Potency [15] 25.1 µM | Potency [17] 0.794 µM
19.6%: max response [9, 20]
14.4%: max response [9, 19]

Cc1ccccc1-c1cncnc1NCc1ccccc1
7.66%: max response [9, 19]
10.6%: max response [9, 20]
active: Potency [15] 12.6 µM | Potency [18] 0.316 µM
inactive: Potency [1] > 11.4 µM | activity change, negative = inhibition [2] -6.25% | Potency [5] > 46 µM | Potency [6] > 46 µM | outcome [7] | Potency [16] | activity change, negative = inhibition [9] 5.04% | Potency [10] | Potency [11] | Potency [12] | Potency [13] | Potency [14]
